Screens as filed in PubChem.
An excerpt weighted towards active compounds, which were near 1.5% of everything screened.
GALR2 ag: activates the human galanin receptor 2; actives 0.48% (n = 140,000); activation, % (concentration not given with the values); O43603; GALR2-expressing cells, agonist activation read-out; in the data active means activation above about 5%, passing the limit was not always enough;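 further: 0% = vehicle buffer wells and 100% = reference agonist at full effect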
S1P2 agonist: agonists of human S1P2 receptor. O95136. S1P2-expressing cell line, agonist reporter read-out. activation, % at 4.5 µM. actives 0.46% (n = 97,000); in the data active means activation above about 16%;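 further: 0% = vehicle low control and 100% = maximal reference agonist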
Target sequence (O95136 whole entry, looked up): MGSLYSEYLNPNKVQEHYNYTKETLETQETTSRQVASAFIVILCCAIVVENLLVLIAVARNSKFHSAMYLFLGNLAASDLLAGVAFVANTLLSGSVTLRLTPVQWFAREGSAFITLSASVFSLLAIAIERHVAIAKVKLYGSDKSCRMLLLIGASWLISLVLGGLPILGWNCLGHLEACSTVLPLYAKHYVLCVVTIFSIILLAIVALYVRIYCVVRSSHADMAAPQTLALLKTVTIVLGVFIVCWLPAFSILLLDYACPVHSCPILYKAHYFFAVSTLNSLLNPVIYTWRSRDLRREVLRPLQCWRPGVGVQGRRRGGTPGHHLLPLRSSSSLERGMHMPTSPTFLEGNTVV
S1P2 blocker: blocks the human S1P2 receptor; inhibition, % at 5 µM; actives 0.21% (n = 97,000); cell-based S1P2 antagonist assay, inhibition at 5 uM; AID 736; in the data active means inhibition above about 45%;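 further: CRE beta-lactamase reporter cells expressing human S1P2 stimulated with S1P; 0% = agonist at EC80 alone and 100% = agonist plus reference antagonist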
CD11b adhes enh: enhancers of human CD11b/CD18 binding to fibrinogen | P05107+P11215 | K562 CD11b/CD18 adhesion to fibrinogen, ATPlite luminescence | activation, % at 10 µM | actives 0.07% (n = 93,000) | AID 1499;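 active means 10 µM primary screen giving 50% or more activity, confirmed by 40% or more on retest at that dose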
CD11b adhes inh: CD11b/CD18-fibrinogen binding inhibition | K562 CD11b/CD18 adhesion to fibrinogen, ATPlite luminescence; Mn2+ added to activate the integrin | inhibition, % at 10 µM | actives 0.54% (n = 93,000);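 active means primary inhibition of 50% or more at 10 µM, then 40% or more on retest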
GALR2 antag: antagonists of human galanin receptor 2 (GALR2) | AID 828 | actives 0.39% (n = 140,000) | GALR2-expressing cells, antagonist mode | inhibition, % at 4 µM;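 further: cells stimulated with galanin 1-16 at roughly its EC80; 0% = agonist challenge control and 100% = basal control without agonist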
GALR2 agon conf: confirmation of human galanin receptor 2 (GALR2) agonists; activation, % at 5.6 µM; shares compounds with GALR2 ag; actives 10% (n = 460); AID 864; GALR2-expressing cells, agonist activation; in the data active means activation above about 8.4%;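 further: 0% = buffer-only vehicle wells and 100% = full reference agonist response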
BLA act counter: counter-screen for GALR2 agonists: beta-lactamase reporter activators; shares compounds with GALR2 ag; CHO NFAT-bla reporter, beta-lactamase FRET activation; activation, % at 5.6 µM; actives 10% (n = 460); AID 865;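 active means activation above the screen-wide mean activation plus 3 SD, cut at about 8% in these data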;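 further: 0% = DMSO with PBS wells and 100% = thapsigargin positive control wells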
GALR2 ant conf: confirmation of human galanin receptor 2 (GALR2) antagonists; shares compounds with GALR2 antag; GALR2-expressing cells, antagonist mode, inhibition; inhibition, % at 4 µM; actives 60% (n = 480);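 further: cells stimulated with galanin at about its EC80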
BLA inh counter: beta-lactamase inhibition, GALR2 counterscreen; shares compounds with GALR2 antag; CHO NFAT-BLA reporter, beta-lactamase FRET, thapsigargin-stimulated; inhibition, % at 4.2 µM; actives 36% (n = 480); AID 867;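 active means inhibition above the mean inhibition across tested compounds plus 3 SD, cut at about 27% in these data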;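 further: 0% = 500 nM thapsigargin stimulated wells and 100% = unstimulated BSA only wells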
Active calls of the source: *; . = no result shown. Unless noted, no stated cut-off is given here; in the data, active means inhibition above about 27%; inactive means the rest.

SMILES | GALR2 ag | S1P2 agonist | S1P2 blocker | CD11b adhes enh | CD11b adhes inh | GALR2 antag | others
C[C@H]1CCC/C=C/C2C[C@H](O)CC2[C@H](O)/C=C/C(=O)O1 (stereo partly drawn) | -1 | . | . | . | . | 49*
COc1cc(CN2CCN(c3cc(C)ccc3C)CC2)ccc1O | 49* | -7 | 1 | -2 | 7 | 7 | GALR2 agon conf=-1;BLA act counter=-2
O=P(Nc1cccnc1)(Oc1ccccc1Cl)Oc1ccccc1Cl | -1 | . | . | . | . | -8
O=C1C(=O)c2ccccc2-c2ccccc21 | 0 | -4 | 19 | -7 | 60* | 17
CCOP(=S)(NN(Cc1ccccc1)C(=O)c1ccccc1)OCC | 0 | . | . | . | . | 0
CSc1ncc(/C=C2/C(=O)NC(=O)N(c3ccc(C(C)C)cc3)C2=O)cn1 | 5.1* | . | . | . | . | -2
CC(C)CCNC(=O)c1c(N)n(Cc2ccc3c(c2)OCO3)c2nc3ccccc3nc12 | 10 | 129* | -98 | 1 | 11 | -12
COCCCn1c(N)c(C(=O)OCCOC)c2nc3ccccc3nc21 | 1 | . | . | 0 | -10 | 8
CC(C)CNC(=O)c1c(N)n(Cc2ccco2)c2nc3ccccc3nc12 | 17* | 33* | -65 | -5 | -9 | -24
CC(c1ccccc1)n1cncc1C(=O)O (stereo not drawn) | -1 | -6 | -5 | . | . | 0
CCn1c(=O)cc(SCC(=O)N2CCC3(CC2)OCCO3)c2ccccc21 | -2 | -6 | 2 | -3 | -7 | 5
Nc1c(C(=O)NC2CCCC2)c2nc3ccccc3nc2n1CC1CCCO1 (stereo not drawn) | 33* | 44* | -56 | 0 | -1 | -13
Nc1c(C(=O)OCC2CCCO2)c2nc3ccccc3nc2n1Cc1cccs1 (stereo not drawn) | 0 | 1 | -11 | 0 | 14 | 15
O=C1NC(=O)C(CCc2ccncc2)(Cc2ccc([N+](=O)[O-])cc2)C(=O)N1 | -1 | . | . | . | . | 0
CC(C)OCCCNC(=O)c1c(N)n(Cc2cccs2)c2nc3ccccc3nc12 | 29* | . | . | 4 | 1 | -11
CN1/C(=C\C=C\C2=[N+](C)c3ccc4ccccc4c3C2(C)C)C(C)(C)c2ccccc21 | 1 | -5 | 95* | . | . | -51
O=C(Cn1cnc2sc3c(c2c1=O)CCCC3)NCCCC(=O)N1CCC2(CC1)OCCO2 | -2 | -4 | -16 | -3 | 1 | 0
Cc1cc(=O)n(-c2ccccc2)n1-c1ccccc1 | -1 | . | . | . | . | 16
CCn1nc(-c2ccccc2)nc2c(=O)n(C)c(=O)nc1-2 | 4 | . | . | . | . | 95*
Cc1cccc(N2C(=O)NC(=O)/C(=C\c3cccn3-c3ccc(Cl)cc3)C2=O)c1 | -1 | -6 | 56* | . | . | 8
COCCCNC(=O)c1c(NC(=O)c2ccco2)n(Cc2ccccc2)c2nc3ccccc3nc12 | 9 | 1 | 18 | 0 | 1 | 5 | GALR2 agon conf=2;BLA act counter=2
Cc1ccccc1NP(=O)(Oc1ccccc1F)Oc1ccccc1F | -1 | . | . | 5 | 21 | -7
CC(C)CCn1c(N)c(C(=O)NCc2cccs2)c2nc3ccccc3nc21 | 3 | 15 | -27 | -2 | 22 | 0
CCCCNC(=O)c1c(N)n(CCCOC)c2nc3ccccc3nc12 | 9.4* | . | . | -1 | 1 | -15 | GALR2 agon conf=4;BLA act counter=14*
Cc1ccc2cccc(OC(=O)N3CCCC3)c2n1 | -1 | -6 | -5 | 10 | -26 | -7
SMILES | GALR2 ag | S1P2 agonist | S1P2 blocker | CD11b adhes enh | CD11b adhes inh | GALR2 antag | others
CC1(C)C[C@H]2C=C(C=O)[C@]3(C=O)C[C@]3(C)[C@H]2C1 | -2 | . | . | . | . | 55* | GALR2 ant conf=92*;BLA inh counter=99*
CC1CCN(S(=O)(=O)c2ccc(NN=C(C#N)C#N)cc2)CC1 | -3 | -7 | 6 | -9 | 98* | 2
O=C(Oc1c(Cl)cc(Cl)c2ccccc12)N1CCCCC1 | 0 | -1 | -35 | -5 | 56* | -24
COCCNC(=O)c1c(N)n(CCC(C)C)c2nc3ccccc3nc12 | 16* | 16* | -34 | 4 | 0 | -13
CCCNC(=O)c1c(N)n(Cc2ccc3c(c2)OCO3)c2nc3ccccc3nc12 | 0 | 14 | -5 | 29 | -18 | -25
O=[N+]([O-])c1ccc(C2[C@H]3C(c4ccccc4)=NC4(CCCC4)N23)cc1 (stereo partly drawn) | 0 | . | . | -5 | 2 | -13
CN1/C(=C\C=Nc2ccccc2)C(C)(C)c2ccccc21 | -2 | -6 | 0 | -3 | -2 | 1
Cc1nn(Cc2ccccc2)c(Cl)c1C(=O)NC1CCCc2ccccc21 (stereo not drawn) | -2 | . | . | 8 | 22 | 8
COC(=O)c1ccc(NC(=O)CSc2nc3ccc(N4C(=O)C5C6C=CC(C6)C5C4=O)cc3s2)cc1 (stereo not drawn) | -1 | . | . | . | . | -2
Nc1c(C(=O)NCc2ccco2)c2nc3ccccc3nc2n1CCN1CCCCC1 | 8 | 28* | -1 | 5 | 8 | -11
Cc1ccc(C2=NC(C)(C)N3C2C3c2ccc([N+](=O)[O-])cc2)cc1 (stereo not drawn) | 10* | . | . | . | . | 2 | GALR2 agon conf=-1;BLA act counter=-2
O[C@H]1C2CCC1C(N1CCCCC1)CC2 (stereo partly drawn) | -1 | -9 | -7 | -2 | -4 | -11
COc1ccc(Cn2c(N)c(C(=O)NCc3ccco3)c3nc4ccccc4nc32)cc1OC | 2 | 7 | -21 | -3 | -3 | -9
CCCNC(=O)c1c(N)n(Cc2ccco2)c2nc3ccccc3nc12 | 18* | 13 | -24 | -1 | -6 | -8 | GALR2 agon conf=5;BLA act counter=11*
N=Cc1c(O)n(-c2ccc(C34CC5CC(CC(C5)C3)C4)cc2)c(=O)[nH]c1=O | -1 | . | . | . | . | -5
Cc1cc(C)cc(N2C(=O)NC(=O)/C(=C/c3cccn3-c3ccc(Cl)cc3)C2=O)c1 | -1 | . | . | 60 | 0 | -1
COC(=O)C1CN(C#N)N(c2ccc(Cl)cc2)C12c1ccccc1-c1ccccc12 (stereo not drawn) | -3 | -15 | 79* | . | . | 78* | GALR2 ant conf=87*;BLA inh counter=92*
CC(C)CNC(=O)c1c(N)n(Cc2ccc3c(c2)OCO3)c2nc3ccccc3nc12 | 40* | 67* | -140 | 0 | -3 | -37
CC(=NCc1cccnc1)c1c(O)n(-c2ccccc2C)c(=O)[nH]c1=O | -1 | -2 | 1 | -4 | -13 | -21
